Test results: PubChem BioAssay (NCI)
Compounds without any hit were thinned out: in the full panel of roughly 83,000, 20% have a hit.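 Single-dose data. Exposure time 48 hours. Values below 10 considered active.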 Active and inactive are the calls of the source.

The compounds below were run on UO-31 renal (assay: NCI-60 one-dose screen, 48 h (100 = growth as untreated, 0 = no growth, -100 = all killed)). Conditions: 10 µM.

Structure (SMILES) | growth
C=C(C)[C@@H]1CC[C@]2(COCCC#N)CC[C@]3(C)[C@H](CC[C@@H]4[C@@]5(C)Cc6c([nH]c7ccccc67)C(C)(C)[C@@H]5CC[C@]43C)[C@@H]12 | 94.2% (inactive)
CC(=O)[C@H]1CC[C@]2(C)[C@@H]1CC[C@@H]1[C@@]3(C)CC(CCC#N)(CCC#N)C(=O)C(C)(C)[C@@H]3CC[C@]12C | 82% (inactive)
O=C1c2ccccc2C(=O)c2c1ccc(C(Br)Br)c2Cl | 52.4% (inactive)
Clc1ccc(/C=C2\CCCC3C2=Nc2ccccc2NC3c2ccc(Cl)cc2)cc1 (centres undefined) | 70.7% (inactive)
Cc1ccc(/C=C/C(=O)C(=O)/C=C/c2ccc(C)cc2)cc1 | 89.7% (inactive)
O=C(Nc1ccccc1)Nc1ncnc2c1ncn2-c1ccccc1 | 69.4% (inactive)
CCn1c(SC/C(=N/O)c2ccccc2)nnc1-c1ccccc1 | 91.5% (inactive)
Cc1cc(SCc2ccccc2)nc(N)n1 | 98.1% (inactive)
COc1cc2cc(Oc3ccc(NC(=O)Nc4ccc(Cl)c(C(F)(F)F)c4)cc3)c(C)nc2cc1OC | -45.1% (active)
CCCCCCCCCCCCCCCCCC[n+]1ccc2c(C)c3c(c(C)c2c1)c1cc(O)ccc1n3CC | 39.8% (inactive)
CN1CCc2c(sc3nc4n(-c5ccc(Cl)cc5)cnn4c(=O)c23)C1 | 84.1% (inactive)
CN1CCc2c(sc3nc4n(-c5ccc(Cl)cc5)c(=O)[nH]n4c(=O)c23)C1 | 89.7% (inactive)
C[n+]1c2ccccc2nc2ccccc21 | 42.4% (inactive)

The compounds below were run on TK-10 renal in the same assay as above. Conditions: 10 µM.

Structure (SMILES) | growth
CC(=O)OC/C=C(/C)C[P+](c1ccccc1)(c1ccccc1)c1ccccc1 | 70.6% (inactive)
CCOC(=O)c1cc(C(=O)c2cc(OC)cc(OC)c2)n2ncc3ccccc3c12 | -8.97% (active)
C=CCN(CC=C)C(=O)[C@H](CC)[C@@H]1CC[C@@H](C)[C@@H]([C@H](C)[C@@H](O)[C@@H](C)C(=O)[C@H](CC)C2O[C@]3(C=CC(=O)[C@]4(CC[C@@](C)([C@H]5CC[C@](O)(CC)[C@H](C)O5)O4)O3)[C@H](C)C[C@@H]2C)O1 (some centres undefined) | 35.5% (inactive)
O=C(CCn1cnc2c(cc(-c3ccccc3)n2-c2ccccc2)c1=O)Nc1ccc(F)cc1 | 92.8% (inactive)
CCCN(CCC)C(=O)[C@H](CC)[C@@H]1CC[C@@H](C)[C@@H]([C@H](C)[C@@H](O)[C@@H](C)C(=O)[C@H](CC)C2O[C@]3(C=C[C@@H](O)[C@]4(CC[C@@](C)([C@H]5CC[C@](O)(CC)[C@H](C)O5)O4)O3)[C@H](C)C[C@@H]2C)O1 (some centres undefined) | 20.7% (inactive)
CCOC(=O)c1cc(C(=O)c2cc(OC)c(OC)c(OC)c2)n2c1ccc1c3cccnc3ccc12 | 85.3% (inactive)
COc1cc(NC(=O)Nc2cnc(Nc3ccc(N4CCOCC4)cc3)nc2Oc2cccc(OC)c2)cc(OC)c1 | 54.7% (inactive)
Fc1ccc2[nH]cc(-c3nc(-c4ccsc4)cs3)c2c1 | 133% (inactive)
IC(I)I | 107% (inactive)
Cc1ccc(-n2c(C)nn3c(=O)c4c5c(sc4nc23)CN(C)CC5)cc1 | 82.4% (inactive)
N#CC1=C(N)Oc2cc(N)ccc2C1c1cccnc1 (centres undefined) | 119% (inactive)
O=C(CCCCNC(=O)c1nc(-c2ccccc2)n(-c2ccccc2)n1)NO | 56% (inactive)
COc1ccc(-c2cc(-c3ccc(OC)c(OC)c3)nc(SCCCC(=O)NO)n2)cc1 | -0.0305% (active)
O=C(/C=C/C=C/c1c(C2CC2)nc2ccccc2c1-c1ccc(F)cc1)c1cccs1 | 22.4% (inactive)
O=C(Nc1nc(-c2ccccc2)nc2c1sc(=S)n2-c1ccccc1)C(F)(F)F | 117% (inactive)
O=C(CSc1nnc(-c2ccc(Cl)cc2)o1)Nc1ccc(C(=O)/C=C/c2ccc(Cl)cc2)cc1 | 118% (inactive)

Structure (SMILES) | growth
C=CCn1c(SCC(=O)Nc2ccc(C(=O)/C=C/c3ccc(OC)cc3)cc2)nnc1-c1ccc(OC)c(OC)c1 | 110% (inactive)
CN1CCN(CC(=O)Nc2cccc(-n3cc(-c4ccncc4)c(-c4ccc(Cl)c(O)c4)n3)c2)CC1 | 103% (inactive)
CCc1ccc(C2=NN(c3ccc(S(C)(=O)=O)cc3)C(=O)CC2)cc1 | 71.1% (inactive)
Cc1nn(-c2ccc(-c3ccc(OC(F)(F)F)cc3)cc2)c2nc(Cc3ccccc3)nc(N)c12 | 68.1% (inactive)
Cn1c2ccccc2c2c3[nH][nH]c(=O)c3c3c4ccccc4[nH]c3c21 | 93% (inactive)
CC[C@H]1OC(=O)[C@H](C)[C@@H](O[C@H]2C[C@@](C)(OC)[C@@H](O)[C@H](C)O2)[C@H](C)[C@@H](O[C@@H]2O[C@H](C)C[C@H](N(C)C)[C@H]2O)[C@](C)(OC)C/C(C)=C2/O[C@@]1(C)C=C2C | 97.4% (inactive)
C=C(C)[C@@H]1CC[C@]2(COCCC#N)CC[C@]3(C)[C@H](CC[C@@H]4[C@@]5(C)Cc6c([nH]c7ccccc67)C(C)(C)[C@@H]5CC[C@]43C)[C@@H]12 | 100% (inactive)
CC(=O)[C@H]1CC[C@]2(C)[C@@H]1CC[C@@H]1[C@@]3(C)CC(CCC#N)(CCC#N)C(=O)C(C)(C)[C@@H]3CC[C@]12C | 104% (inactive)
O=C1c2ccccc2C(=O)c2c1ccc(C(Br)Br)c2Cl | 83.9% (inactive)
Cc1ccc(/C=C/C(=O)C(=O)/C=C/c2ccc(C)cc2)cc1 | 92% (inactive)
O=C(Nc1ccccc1)Nc1ncnc2c1ncn2-c1ccccc1 | 75.2% (inactive)
Cc1cc(SCc2ccccc2)nc(N)n1 | 107% (inactive)
CCCCCCCCCCCCCCCCCC[n+]1ccc2c(C)c3c(c(C)c2c1)c1cc(O)ccc1n3CC | 17.8% (inactive)
CN1CCc2c(sc3nc4n(-c5ccc(Cl)cc5)cnn4c(=O)c23)C1 | 116% (inactive)
CN1CCc2c(sc3nc4n(-c5ccc(Cl)cc5)c(=O)[nH]n4c(=O)c23)C1 | 88.3% (inactive)
